Test results published in PubChem BioAssay AID1159580 (chemical genetic matrix, 2015).
About 2,000 (36%) of roughly 5,500 compounds were called active. Roughly 18% stayed inconclusive and do not appear here. Cut-off read from the data, not from the text of the source: active = normalized growth mostly below about 0.91 (no sharp cut-off); inconclusive = no clear call, values can overlap the other calls; inactive = mostly above about 0.92. This is one part of the list.

Assay: chemical genetic growth profiling, strain panel (AID 1159580);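 note: tested at 20 µM; growth read once vehicle control cultures reached saturation at 30 °C; 1 = growth at the plate median or of vehicle wells; lower values mean less growth of the strain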
Conditions: growth OD

Measured: normalized growth

CC(C)CC1NC(=O)NC1=O (stereo not drawn)
inactive: S. cerevisiae deletion strains, locus YAL013W, strain DEP1, hits give low values 1.02 | S. cerevisiae deletion strains, locus YBR229C, strain ROT2, hits give low values 1.01 | S. cerevisiae deletion strains, locus YDL101C, strain DUN1, hits give low values 1 | S. cerevisiae deletion strains, locus YDL134C, strain PPH21, hits give low values 1.05 | S. cerevisiae deletion strains, locus YDR150W, strain NUM1, hits give low values 1.01 | S. cerevisiae deletion strains, locus YEL061C, strain CIN8, hits give low values 1.02 | S. cerevisiae deletion strains, locus YGR078C, strain PAC10, hits give low values 1.01 | S. cerevisiae deletion strains, locus YGR229C, strain SMI1, hits give low values 1.01 | S. cerevisiae deletion strains, locus YHR030C, strain SLT2, hits give low values 1.04 | S. cerevisiae deletion strains, locus YHR087W, strain rtc3, hits give low values 1.02 | S. cerevisiae deletion strains, locus YJR043C, strain POL32, hits give low values 1.01 | S. cerevisiae deletion strains, locus YJR075W, strain HOC1, hits give low values 1.02 | S. cerevisiae deletion strains, locus YLR039C, strain RIC1, hits give low values 1 | S. cerevisiae deletion strains, locus YLR058C, strain SHM2 (second series), hits give low values 0.998 | S. cerevisiae deletion strains, locus YLR085C, strain ARP6, hits give low values 1.07 | S. cerevisiae deletion strains, locus YLR262C, strain YPT6, hits give low values 1 | S. cerevisiae deletion strains, locus YML094W, strain GIM5, hits give low values 1.03 | S. cerevisiae deletion strains, locus YMR219W, strain ESC1, hits give low values 1.01 | S. cerevisiae deletion strains, locus YMR263W, strain SAP30, hits give low values 1.01 | S. cerevisiae deletion strains, locus YMR307W, strain GAS1, hits give low values 1.02 | S. cerevisiae deletion strains, locus YNL153C, strain GIM3, hits give low values 1.01 | S. cerevisiae deletion strains, locus YNL298W, strain CLA4 (second series), hits give low values 0.984 | S. cerevisiae deletion strains, locus YNL322C, strain KRE1, hits give low values 1.02 | S. cerevisiae deletion strains, locus YNR030W, strain Alg12, hits give low values 1.02 | S. cerevisiae deletion strains, locus YPL055C, strain LGE1, hits give low values 1.07 | S. cerevisiae deletion strains, locus YPL241C, strain CIN2, hits give low values 1.02 | S. cerevisiae deletion strains, locus YPR135W, strain CTF4, hits give low values 1.13 | S. cerevisiae strains, strain wild type, hits give low values 1.02
